This is a sample that favours compounds with a hit; in the whole collection about 2.9% have one here.
GRK2 inh = compounds blocking aptamer binding on GRK2 – biochemical, human GRK2, bead flow cytometry, HTS, primary screen. Beta-adrenergic receptor kinase 1 (Homo sapiens), P25098. FAM-aptamer displacement from GRK2. inhibition of aptamer binding, % at 10 µM. 330,000 tested, 0.59% active. AID 488847, 2010;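 active = inhibition of aptamer binding above 40%, roughly 3 SD of noise, on plates passing a quality check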;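 note: median bead fluorescence of bound FAM aptamer so fluorescent compounds give negative values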
Target sequence (P25098 whole entry, looked up): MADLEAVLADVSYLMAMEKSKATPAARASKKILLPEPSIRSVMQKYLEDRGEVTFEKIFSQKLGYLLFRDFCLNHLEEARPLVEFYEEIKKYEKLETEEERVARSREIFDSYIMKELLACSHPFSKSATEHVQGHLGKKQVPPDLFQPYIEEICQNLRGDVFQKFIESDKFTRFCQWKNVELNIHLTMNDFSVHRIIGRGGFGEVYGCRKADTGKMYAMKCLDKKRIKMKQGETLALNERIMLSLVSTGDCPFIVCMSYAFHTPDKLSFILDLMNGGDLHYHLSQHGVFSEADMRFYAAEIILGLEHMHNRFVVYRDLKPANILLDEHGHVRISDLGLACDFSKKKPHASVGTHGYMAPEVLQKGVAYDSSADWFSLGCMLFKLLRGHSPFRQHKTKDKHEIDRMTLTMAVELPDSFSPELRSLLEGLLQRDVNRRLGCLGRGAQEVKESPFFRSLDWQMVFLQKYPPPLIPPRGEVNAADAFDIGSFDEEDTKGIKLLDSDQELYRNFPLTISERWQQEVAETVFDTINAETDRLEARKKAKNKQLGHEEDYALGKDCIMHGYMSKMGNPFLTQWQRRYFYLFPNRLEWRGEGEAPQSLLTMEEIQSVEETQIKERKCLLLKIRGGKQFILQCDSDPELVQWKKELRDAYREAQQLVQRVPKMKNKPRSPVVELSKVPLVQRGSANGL
Granule exo inh = LAMP-1 surface exposure blockers, TALL-104 cells – cell-based, flow cytometry, MLPCN library, primary screen. TALL-104 LAMP-1 surface exposure; cells stimulated with thapsigargin and PMA. inhibition, % at 10 µM. 360,000 tested, 0.66% active. AID 651702, 2012;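 active = inhibition above about 55%, limit read from the data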
PP1 inh = PP1-alpha phosphatase inhibitors, primary screen, counter-screen for PP5 inhibitor project, biochemical, fluorescence, OMFP substrate, single point; 320,000 tested, 0.9% active; purified PP1alpha; Serine/threonine-protein phosphatase PP1-alpha catalytic subunit (Homo sapiens), P62136; inhibition, % at 6.7 µM;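 active = inhibition above the mean inhibition of all tested compounds plus 3 SD, computed separately for each screening campaign, cut at about 15% in these data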
B2AR ag = beta2AR agonists driving receptor internalization, primary screen, cell-based, FAP fluorogen, flow cytometry. Am2.2-beta2AR cells. response, % (concentration not given with the values). 340,000 tested, 0.43% active;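 active = response above a set limit, near 3 SD of response in nonfluorescent compounds, cut at about 42% in these data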
NadD inh = inhibitors of S. aureus NadD, primary screen, biochemical, colorimetric, uHTS; 360,000 tested, 0.78% active; purified NadD enzyme, colorimetric absorbance read-out; inhibition, % at 20 µM; Nicotinate-nucleotide adenylyltransferase NadD (Staphylococcus aureus N315); in the data active = inhibition above about 26%
PP1 inh confirm = PP1 phosphatase inhibitors, confirmation, biochemical, fluorescence, OMFP substrate, triplicate. inhibition, % at 6.7 µM. shares compounds with PP1 inh. 1,900 tested, 52% active. purified PP1alpha;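 active = mean PP1 inhibition above a set limit taken from the earlier primary screen, cut at about 15% in these data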
PP5 counter = PP5 phosphatase inhibition by PP1 hits, confirmation, counter-screen for PP1 inhibitor project, biochemical, fluorescence, triplicate; 1,900 tested, 4% active; inhibition, % at 6.7 µM; purified PP5c, OMFP fluorescence; shares compounds with PP1 inh;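 active = mean PP5 inhibition over triplicate wells above about 9.5% taken from the earlier PP1 screen, limit read from the data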
* hit, by the source's call; · = no result given.

SMILES	GRK2 inh	Granule exo inh	PP1 inh	B2AR ag	NadD inh	PP1 inh confirm	PP5 counter
CCOc1cc(/C=N/NC(=O)Cn2nc([N+](=O)[O-])cc2C)ccc1OCc1ccc(F)cc1	0	-3	18*	9	-1	17*	-2
CCOC(=O)C1(Cc2ccccc2C)CCCN(C(=O)c2ccc(OC)o2)C1 (configuration not stated)	1	20	26*	1	-3	-2	-2
O=C(N/N=C/c1ccsc1)c1c[nH]c2ccccc12	0	-2	38*	-3	-2	-2	0
CC(C)(C)c1ccc(NC(=O)COc2ccc(-n3ccnc3)cc2)cc1	0	4	18*	-3	23	4	-1
CCOC(=O)C1(Cc2ccccc2)CCN(Cc2cccc3c2OCO3)CC1	0	5	2	10	-5	·	·
CCOC(=O)c1sc(-c2ccc(Cl)cc2Cl)nc1O	·	-1	21*	1	1	21*	-4
CSc1ccc(C2C(C(=O)c3ccco3)=C(O)C(=O)N2c2nnc(SC)s2)cc1 (configuration not stated)	4	2	20*	2	13	16*	-5
Oc1c(CN2CCN(c3ccccn3)CC2)cc(Cl)c2cccnc12	0	35	26*	2	-1	30*	-5
CC(C)(C)C(=O)Nc1cccc(-c2nc3ccccc3[nH]2)c1	3	-4	23*	-11	4	-1	-3
COc1ccc(Cc2c(C3CCCCC3)nc3ccc(Br)cn23)c(C)c1	·	-4	·	·	5	·	·
O=S(=O)(c1cnc[nH]1)N1CCN(C(c2ccc(F)cc2)c2ccc(F)cc2)CC1	2	-2	8	-5	-4	·	·
Cc1[nH]c(C)c(S(=O)(=O)Nc2cccc(Cl)c2C)c1C(=O)N1CCCCC1	5	-7	0	7	-7	·	·
N=C1/C(=C\c2coc3ccccc3c2=O)C(=O)N=C2SC(c3ccncc3)=NN12	5	2	34*	-8	17	39*	-8
CCCCOc1ccc(-c2c(C(=O)Nc3ccccc3)c(C)[nH]c(=S)c2C#N)cc1	2	-1	-1	-7	23	·	·
Cc1ccc2c(Cl)cc(Cl)c(O)c2n1	·	22	·	14	8	·	·
O=C(N/N=C/c1cc2ccccc2nc1Cl)/C(=C/c1cccs1)NC(=O)c1ccccc1	0	1	18*	-1	18	7	-1
O=C(CCCCN1CCCCC1)c1ccccc1	2	8	-3	0	-5	·	·
C#CCn1c(=NC(=O)CN2C(=O)CCC2=O)sc2cc(S(N)(=O)=O)ccc21	2	-5	-3	-5	1	·	·
COc1ccc(C(=O)NCc2ccc(-c3nc4ccccc4s3)cc2)cc1	2	1	20*	-3	-1	25*	-2
CCCN1Cc2cc(OC)ccc2-c2ccccc2S1(=O)=O	0	-1	·	-1	-3	·	·
COc1ccc(C(=O)NCc2ccc(F)cc2)cc1S(=O)(=O)N1CCCC1	·	-3	·	3	-4	·	·
CN(CC(=O)N1CCN(Cc2ccccc2)CC1)C(=O)Cc1cccc2ccccc12	0	0	-3	-10	-1	·	·
Cc1ccc(NC(=O)C(=O)C2C(=O)Nc3ccccc32)cc1 (configuration not stated)	0	0	0	-4	-5	·	·
CS(=O)(=O)N1CCC(C(=O)Nc2cccc(Cl)c2Cl)CC1	0	6	-1	5	-5	·	·
O=c1cc(O)nc(SCc2ccccc2)n1-c1ccc(Cl)cc1	0	-3	21*	1	-4	4	-2
